# The full list was thinned out, with the strongest signals kept by preference.
# Assays:
# Assay in all cases: glycan array binding signal (z-score within array); higher = stronger binding
# Settings in all cases: glycan notation: IUPAC condensed, linker removed
# [1] = molecular target: Fuc(a1-2)Gal(b1-3)GalNAc(a1-3)[Fuc(a1-2)]Gal(b1-4)Glc
# Procedure, shortened: (§1)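 From the Consortium for Functional Glycomics database, 3228 arrays were curated, keeping only those whose protein sequence was available. Binding is given as a within-array Z-score averaged across arrays sharing a protein sequence and across linkers. Negative Z-scores can be read as non-binding.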
# [2] = molecular target: Fuc(a1-2)Gal(b1-3)[Fuc(a1-4)]GlcNAc(b1-3)[Gal(b1-4)GlcNAc(b1-6)]Gal(b1-4)Glc
# Procedure, shortened: as §1
# [3] = molecular target: Fuc(a1-2)[Gal(a1-3)]Gal(b1-3)GlcNAc(b1-6)GalNAc
# Procedure, shortened: as §1
# [4] = molecular target: Fuc(a1-2)[Gal(a1-3)]Gal(b1-4)[Fuc(a1-3)]Glc
# Procedure, shortened: as §1
# [5] = molecular target: Fuc(a1-2)[Gal(a1-4)]Gal(b1-4)GlcNAc
# Procedure, shortened: as §1
# [6] = molecular target: Fuc(a1-2)[GalNAc(a1-3)]Gal(b1-3)GalNAc(a1-3)[Fuc(a1-2)]Gal(b1-4)GlcNAc
# Procedure, shortened: as §1
# [7] = molecular target: Fuc(a1-2)[GalNAc(a1-3)]Gal(b1-4)GlcNAc(b1-3)Gal(b1-4)GlcNAc
# Procedure, shortened: as §1
# [8] = molecular target: Fuc(a1-2)[GalNAc(a1-3)]Gal(b1-4)[Fuc(a1-3)]GlcNAc(b1-3)GalNAc
# Procedure, shortened: as §1
# [9] = molecular target: Fuc(a1-3)[Gal(b1-4)]GlcNAc6S
# Procedure, shortened: as §1
# Gal(a1-3)Gal(b1-3)GlcNAc = molecular target: Gal(a1-3)Gal(b1-3)GlcNAc
# Procedure, shortened: as §1
# [10] = molecular target: Gal(a1-3)Gal(b1-4)GlcNAc(b1-3)GalNAc
# Procedure, shortened: as §1
# [11] = molecular target: Gal(a1-4)Gal(b1-3)GlcNAc(b1-2)Man(a1-3)[Gal(a1-4)Gal(b1-3)GlcNAc(b1-2)Man(a1-6)]Man(b1-4)GlcNAc(b1-4)GlcNAc
# Procedure, shortened: as §1
# [12] = molecular target: Gal(b1-3)GlcNAc(b1-3)Gal(b1-4)GlcNAc(b1-6)[Gal(b1-3)GlcNAc(b1-3)]Gal(b1-4)Glc
# Procedure, shortened: as §1
# [13] = molecular target: Gal(b1-3)[Fuc(a1-4)]GlcNAc(b1-6)GalNAc
# Procedure, shortened: as §1
# Gal(b1-4)GlcNAc = molecular target: Gal(b1-4)GlcNAc
# Procedure, shortened: as §1
# [14] = molecular target: Gal(b1-4)GlcNAc(a1-6)Gal(b1-4)GlcNAc
# Procedure, shortened: as §1
# [15] = molecular target: Gal(b1-4)GlcNAc(b1-2)Man(a1-3)Man(b1-4)GlcNAc(b1-4)GlcNAc
# Procedure, shortened: as §1
# [16] = molecular target: Gal(b1-4)GlcNAc(b1-2)[Gal(b1-4)GlcNAc(b1-4)]Man(a1-3)[GlcNAc(b1-4)][Gal(b1-4)GlcNAc(b1-2)Man(a1-6)]Man(b1-4)GlcNAc(b1-4)GlcNAc
# Procedure, shortened: as §1
# [17] = molecular target: Gal(b1-4)GlcNAc(b1-2)[Gal(b1-4)GlcNAc(b1-6)]Man(a1-6)[Gal(b1-4)GlcNAc(b1-2)Man(a1-3)]Man(b1-4)GlcNAc(b1-4)[Fuc(a1-6)]GlcNAc
# Procedure, shortened: as §1
# [18] = molecular target: Gal(b1-4)GlcNAc(b1-3)Gal(b1-4)GlcNAc(b1-2)[Gal(b1-4)GlcNAc(b1-3)Gal(b1-4)GlcNAc(b1-6)]Man(a1-6)[Gal(b1-4)GlcNAc(b1-3)Gal(b1-4)GlcNAc(b1-2)Man(a1-3)]Man(b1-4)GlcNAc(b1-4)[Fuc(a1-6)]GlcNAc
# Procedure, shortened: as §1
# [19] = molecular target: Gal(b1-4)GlcNAc(b1-3)Gal(b1-4)GlcNAc(b1-3)Gal(b1-4)GlcNAc(b1-3)Gal(b1-4)GlcNAc(b1-2)[Gal(b1-4)GlcNAc(b1-3)Gal(b1-4)GlcNAc(b1-3)Gal(b1-4)GlcNAc(b1-3)Gal(b1-4)GlcNAc(b1-6)]Man(a1-6)[Gal(b1-4)GlcNAc(b1-3)Gal(b1-4)GlcNAc(b1-3)Gal(b1-4)GlcNAc(b1-3)Gal(b1-4)GlcNAc(b1-2)Man(a1-3)]Man(b1-4)GlcNAc(b1-4)[Fuc(a1-6)]GlcNAc
# Procedure, shortened: as §1
# [20] = molecular target: Gal(b1-4)GlcNAc(b1-3)Gal(b1-4)GlcNAc(b1-3)Gal(b1-4)GlcNAc(b1-3)Gal(b1-4)GlcNAc(b1-3)Gal(b1-4)GlcNAc(b1-2)Man(a1-3)[Gal(b1-4)GlcNAc(b1-3)Gal(b1-4)GlcNAc(b1-3)Gal(b1-4)GlcNAc(b1-3)Gal(b1-4)GlcNAc(b1-3)Gal(b1-4)GlcNAc(b1-2)Man(a1-6)]Man(b1-4)GlcNAc(b1-4)GlcNAc
# Procedure, shortened: as §1
# [21] = molecular target: Gal(b1-4)GlcNAc(b1-3)Gal(b1-4)GlcNAc(b1-3)Gal(b1-4)GlcNAc(b1-3)Gal(b1-4)GlcNAc(b1-3)Gal(b1-4)GlcNAc(b1-2)[Gal(b1-4)GlcNAc(b1-3)Gal(b1-4)GlcNAc(b1-3)Gal(b1-4)GlcNAc(b1-3)Gal(b1-4)GlcNAc(b1-3)Gal(b1-4)GlcNAc(b1-6)]Man(a1-6)[Gal(b1-4)GlcNAc(b1-3)Gal(b1-4)GlcNAc(b1-3)Gal(b1-4)GlcNAc(b1-3)Gal(b1-4)GlcNAc(b1-3)Gal(b1-4)GlcNAc(b1-2)Man(a1-3)]Man(b1-4)GlcNAc(b1-4)[Fuc(a1-6)]GlcNAc
# Procedure, shortened: as §1
# [22] = molecular target: Gal(b1-4)GlcNAc(b1-6)Gal(b1-4)GlcNAc
# Procedure, shortened: as §1
# Gal6S(b1-3)GlcNAc6S = molecular target: Gal6S(b1-3)GlcNAc6S
# Procedure, shortened: as §1
# Gal6S(b1-4)Glc = molecular target: Gal6S(b1-4)Glc
# Procedure, shortened: as §1
# GalNAc(a1-3)GalNAc = molecular target: GalNAc(a1-3)GalNAc
# Procedure, shortened: as §1
# [23] = molecular target: GalNAc(b1-3)Gal(a1-6)Gal(b1-4)Glc
# Procedure, shortened: as §1
# GalNAc(b1-3)GalNAc = molecular target: GalNAc(b1-3)GalNAc
# Procedure, shortened: as §1
# GalNAc(b1-4)GlcNAc = molecular target: GalNAc(b1-4)GlcNAc
# Procedure, shortened: as §1
# Glc(b1-6)Glc = molecular target: Glc(b1-6)Glc
# Procedure, shortened: as §1
# [24] = molecular target: GlcNAc(b1-3)Gal(b1-4)GlcNAc(b1-3)Gal(b1-4)GlcNAc(b1-3)Gal(b1-4)GlcNAc(b1-3)Gal(b1-4)GlcNAc(b1-2)[GlcNAc(b1-3)Gal(b1-4)GlcNAc(b1-3)Gal(b1-4)GlcNAc(b1-3)Gal(b1-4)GlcNAc(b1-3)Gal(b1-4)GlcNAc(b1-6)]Man(a1-6)[GlcNAc(b1-3)Gal(b1-4)GlcNAc(b1-3)Gal(b1-4)GlcNAc(b1-3)Gal(b1-4)GlcNAc(b1-3)Gal(b1-4)GlcNAc(b1-2)Man(a1-3)]Man(b1-4)GlcNAc(b1-4)[Fuc(a1-6)]GlcNAc
# Procedure, shortened: as §1
# [25] = molecular target: GlcNAc(b1-3)Gal(b1-4)GlcNAc(b1-6)[Gal(b1-3)]GalNAc
# Procedure, shortened: as §1
# [26] = molecular target: Man(a1-2)Man(a1-2)Man(a1-6)[Man(a1-3)]Man
# Procedure, shortened: as §1
# [27] = molecular target: Man(a1-2)Man(a1-3)[Man(a1-2)Man(a1-6)]Man(a1-6)[Man(a1-2)Man(a1-2)Man(a1-3)]Man
# Procedure, shortened: as §1
# Man(a1-6)Man = molecular target: Man(a1-6)Man
# Procedure, shortened: as §1
# [28] = molecular target: Neu5Ac(a2-3)Gal(b1-3)GalNAc6S
# Procedure, shortened: as §1
# [29] = molecular target: Neu5Ac(a2-3)Gal(b1-4)GlcNAc(b1-2)[Neu5Ac(a2-3)Gal(b1-4)GlcNAc(b1-6)]Man(a1-6)[Neu5Ac(a2-3)Gal(b1-4)GlcNAc(b1-2)Man(a1-3)][GlcNAc(b1-4)]Man(b1-4)GlcNAc(b1-4)GlcNAc
# Procedure, shortened: as §1
# [30] = molecular target: Neu5Ac(a2-3)Gal(b1-4)GlcNAc(b1-3)Gal
# Procedure, shortened: as §1
# [31] = molecular target: Neu5Ac(a2-3)Gal(b1-4)GlcNAc(b1-3)Gal(b1-4)[Fuc(a1-3)]GlcNAc
# Procedure, shortened: as §1
# [32] = molecular target: Neu5Ac(a2-3)Gal(b1-4)GlcNAc6S
# Procedure, shortened: as §1
# [33] = molecular target: Neu5Ac(a2-3)Gal(b1-4)[Fuc(a1-3)]GlcNAc(b1-3)GalNAc
# Procedure, shortened: as §1
# [34] = molecular target: Neu5Ac(a2-6)Gal(b1-4)GlcNAc(b1-2)Man(a1-3)[Neu5Ac(a2-6)Gal(b1-4)GlcNAc(b1-2)Man(a1-6)]Man(b1-4)GlcNAc(b1-4)GlcNAc
# Procedure, shortened: as §1
# [35] = molecular target: Neu5Ac(a2-6)Gal(b1-4)GlcNAc(b1-2)Man(a1-6)Man(b1-4)GlcNAc(b1-4)GlcNAc
# Procedure, shortened: as §1
# [36] = molecular target: Neu5Ac(a2-6)Gal(b1-4)GlcNAc(b1-2)[Neu5Ac(a2-6)Gal(b1-4)GlcNAc(b1-4)]Man(a1-3)[GlcNAc(b1-4)][Neu5Ac(a2-6)Gal(b1-4)GlcNAc(b1-4)Man(a1-6)]Man(b1-4)GlcNAc(b1-4)GlcNAc
# Procedure, shortened: as §1
# [37] = molecular target: Neu5Ac(b2-6)Gal(b1-4)GlcNAc
# Procedure, shortened: as §1
# Neu5Gc(a2-3)Gal(b1-4)Glc = molecular target: Neu5Gc(a2-3)Gal(b1-4)Glc
# Procedure, shortened: as §1
binder,measurement,setting,value
Drgal1 (Danio rerio) (protein) MAGVLIQNMSFKVGQTLTITGVPKPDSTNFAINIGHSPEDIALHMNPRFDAHGDQCTIVCNSFQSGSWCEEHRDDNFPFIQDKEFQIKITFTNEEFLVTLPDGSEIHFPNRQGSEKYKYMYFEGEVRIQGVEIK,glycan array binding signal (z-score),[1],-0.59
same,glycan array binding signal (z-score),[2],0.383
same,glycan array binding signal (z-score),[3],0.084
same,glycan array binding signal (z-score),[4],-0.54
same,glycan array binding signal (z-score),[5],0.347
same,glycan array binding signal (z-score),[6],-0.091
same,glycan array binding signal (z-score),[7],-0.493
same,glycan array binding signal (z-score),[8],2.22
same,glycan array binding signal (z-score),[9],2.04
same,glycan array binding signal (z-score),Gal(a1-3)Gal(b1-3)GlcNAc,-0.76
same,glycan array binding signal (z-score),[10],-0.48
same,glycan array binding signal (z-score),[11],-0.114
same,glycan array binding signal (z-score),[12],1.9
same,glycan array binding signal (z-score),[13],-0.443
same,glycan array binding signal (z-score),Gal(b1-4)GlcNAc,-0.448
same,glycan array binding signal (z-score),[14],0.244
same,glycan array binding signal (z-score),[15],0.231
same,glycan array binding signal (z-score),[16],-0.015
same,glycan array binding signal (z-score),[17],0.501
same,glycan array binding signal (z-score),[18],1.92
same,glycan array binding signal (z-score),[19],2.07
same,glycan array binding signal (z-score),[20],7.35
same,glycan array binding signal (z-score),[21],2.15
same,glycan array binding signal (z-score),[22],0.065
same,glycan array binding signal (z-score),Gal6S(b1-3)GlcNAc6S,-0.095
same,glycan array binding signal (z-score),Gal6S(b1-4)Glc,0.281
same,glycan array binding signal (z-score),GalNAc(a1-3)GalNAc,0.206
same,glycan array binding signal (z-score),[23],-0.416
same,glycan array binding signal (z-score),GalNAc(b1-3)GalNAc,0.158
same,glycan array binding signal (z-score),GalNAc(b1-4)GlcNAc,3.67
same,glycan array binding signal (z-score),Glc(b1-6)Glc,-0.633
same,glycan array binding signal (z-score),[24],1.89
same,glycan array binding signal (z-score),[25],-0.519
same,glycan array binding signal (z-score),[26],-0.589
same,glycan array binding signal (z-score),[27],-0.28
same,glycan array binding signal (z-score),Man(a1-6)Man,1.43
same,glycan array binding signal (z-score),[28],-0.412
same,glycan array binding signal (z-score),[29],3.36
same,glycan array binding signal (z-score),[30],-0.372
same,glycan array binding signal (z-score),[31],-0.022
same,glycan array binding signal (z-score),[32],-0.362
same,glycan array binding signal (z-score),[33],5.78
same,glycan array binding signal (z-score),[34],0.521
same,glycan array binding signal (z-score),[35],0.046
same,glycan array binding signal (z-score),[36],-0.106
same,glycan array binding signal (z-score),[37],0.234
same,glycan array binding signal (z-score),Neu5Gc(a2-3)Gal(b1-4)Glc,0.145

# Source: the supplement of paper PMC8728848
